Measurements taken from PubChem BioAssay AID1159580 (chemical genetic matrix, 2015).
Out of some 5,500 compounds screened, about 2,000 (36%) were called active. Not shown: some 18% with an inconclusive outcome. Rule as the data show it: active = normalized growth mostly below about 0.91 (no sharp cut-off); inconclusive = no clear call, values can overlap the other calls; inactive = mostly above about 0.92. Some of the results follow.

Experiment: chemical genetic growth profiling, strain panel (AID 1159580);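 also: tested at 20 µM; growth read once vehicle control cultures reached saturation at 30 °C; 1 = growth at the plate median or of vehicle wells; lower values mean less growth of the strain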
Details: growth OD

Measured: normalized growth

CCCN(CCC)S(=O)(=O)c1ccc(C(=O)O)cc1
inactive: S. cerevisiae deletion strains, locus YJR075W, strain HOC1, hits give low values 1 | S. cerevisiae deletion strains, locus YKL009W, strain mrt4, hits give low values 0.998 | S. cerevisiae deletion strains, locus YKL068W, hits give low values 0.998 | S. cerevisiae deletion strains, locus YKL085W, strain MDH1 (second series), hits give low values 1 | S. cerevisiae deletion strains, locus YKL085W, strain MDH1, hits give low values 1 | S. cerevisiae deletion strains, locus YKL160W, strain elf1, hits give low values 0.971 | S. cerevisiae deletion strains, locus YKL190W, strain CNB1, hits give low values 0.983 | S. cerevisiae deletion strains, locus YKR001C, strain vps1, hits give low values 1.02 | S. cerevisiae deletion strains, locus YKR026C, strain gcn3, hits give low values 0.988 | S. cerevisiae deletion strains, locus YKR091W, strain srl3, hits give low values 0.993 | S. cerevisiae deletion strains, locus YLL001W, strain dnm1, hits give low values 0.952 | S. cerevisiae deletion strains, locus YLL026W, hits give low values 0.984 | S. cerevisiae deletion strains, locus YLL041C, strain sdh2, hits give low values 0.992 | S. cerevisiae deletion strains, locus YLR027C, strain aat2, hits give low values 0.973 | S. cerevisiae deletion strains, locus YLR039C, strain RIC1, hits give low values 1.02 | S. cerevisiae deletion strains, locus YLR058C, strain SHM2, hits give low values 1 | S. cerevisiae deletion strains, locus YLR102C, strain apc9, hits give low values 1 | S. cerevisiae deletion strains, locus YLR113W, strain HOG1, hits give low values 0.976 | S. cerevisiae deletion strains, locus YLR221C, strain rsa3, hits give low values 0.995 | S. cerevisiae deletion strains, locus YLR258W, strain gsy2, hits give low values 0.992 | S. cerevisiae deletion strains, locus YLR262C, strain YPT6 (second series), hits give low values 0.971 | S. cerevisiae deletion strains, locus YLR262C, strain YPT6, hits give low values 1.01 | S. cerevisiae deletion strains, locus YLR268W, strain sec22, hits give low values 1.03 | S. cerevisiae deletion strains, locus YLR320W, strain mms22, hits give low values 0.99 | S. cerevisiae deletion strains, locus YLR330W, strain CHS5, hits give low values 0.994 | S. cerevisiae deletion strains, locus YLR342W, strain FKS1 (second series), hits give low values 0.984 | S. cerevisiae deletion strains, locus YLR342W, strain FKS1, hits give low values 0.961 | S. cerevisiae deletion strains, locus YLR357W, strain rsc2, hits give low values 0.951 | S. cerevisiae deletion strains, locus YLR370C, strain arc18, hits give low values 0.974 | S. cerevisiae deletion strains, locus YLR371W, strain rom2, hits give low values 1.01 | S. cerevisiae deletion strains, locus YLR384C, strain iki3, hits give low values 0.983 | S. cerevisiae deletion strains, locus YLR418C, strain cdc73, hits give low values 1.03 | S. cerevisiae deletion strains, locus YML016C, strain PPZ1, hits give low values 1 | S. cerevisiae deletion strains, locus YML032C, strain rad52, hits give low values 1.02 | S. cerevisiae deletion strains, locus YML120C, strain ndi1, hits give low values 0.993 | S. cerevisiae deletion strains, locus YML124C, strain tub3, hits give low values 1.01 | S. cerevisiae deletion strains, locus YMR058W, strain fet3, hits give low values 0.991 | S. cerevisiae deletion strains, locus YMR078C, strain ctf18, hits give low values 1.03 | S. cerevisiae deletion strains, locus YMR125W, strain sto1, hits give low values 0.983 | S. cerevisiae deletion strains, locus YMR129W, hits give low values 0.991 | S. cerevisiae deletion strains, locus YMR205C, strain PFK2, hits give low values 0.984 | S. cerevisiae deletion strains, locus YMR223W, strain ubp8, hits give low values 0.992 | S. cerevisiae deletion strains, locus YMR231W, strain pep5, hits give low values 0.986 | S. cerevisiae deletion strains, locus YMR263W, strain SAP30, hits give low values 1 | S. cerevisiae deletion strains, locus YMR307W, strain GAS1, hits give low values 1 | S. cerevisiae deletion strains, locus YNL067W, strain RPL9B, hits give low values 1.01 | S. cerevisiae deletion strains, locus YNL071W, strain lat1, hits give low values 0.999 | S. cerevisiae deletion strains, locus YNL128W, strain TEP1, hits give low values 1.01 | S. cerevisiae deletion strains, locus YNL153C, strain GIM3, hits give low values 1.01 | S. cerevisiae deletion strains, locus YNL183C, strain NPR1, hits give low values 0.97 | S. cerevisiae deletion strains, locus YNL209W, strain ssb2, hits give low values 1.01 | S. cerevisiae deletion strains, locus YNL233W, strain BNI4, hits give low values 0.999 | S. cerevisiae deletion strains, locus YNL248C, strain rpa49, hits give low values 0.989 | S. cerevisiae deletion strains, locus YNL250W, strain rad50, hits give low values 1.01 | S. cerevisiae deletion strains, locus YNL271C, strain bni1, hits give low values 1.01 | S. cerevisiae deletion strains, locus YNL298W, strain CLA4, hits give low values 1.01 | S. cerevisiae deletion strains, locus YNL307C, strain MCK1, hits give low values 1.01 | S. cerevisiae deletion strains, locus YNL322C, strain KRE1 (second series), hits give low values 0.99 | S. cerevisiae deletion strains, locus YNL322C, strain KRE1, hits give low values 0.997 | S. cerevisiae deletion strains, locus YNR049C, strain mso1, hits give low values 0.984 | S. cerevisiae deletion strains, locus YNR052C, strain pop2, hits give low values 1.02 | S. cerevisiae deletion strains, locus YOL006C, strain TOP1, hits give low values 1.05 | S. cerevisiae deletion strains, locus YOL012C, strain htz1 0.687 | S. cerevisiae deletion strains, locus YOL147C, strain pex11, hits give low values 1 | S. cerevisiae deletion strains, locus YOR001W, strain rrp6, hits give low values 0.98 | S. cerevisiae deletion strains, locus YOR061W, strain CKA2, hits give low values 1 | S. cerevisiae deletion strains, locus YOR069W, strain VPS5, hits give low values 0.995 | S. cerevisiae deletion strains, locus YOR070C, strain gyp1, hits give low values 1 | S. cerevisiae deletion strains, locus YOR080W, strain dia2, hits give low values 0.982 | S. cerevisiae deletion strains, locus YOR083W, strain WHI5, hits give low values 0.953 | S. cerevisiae deletion strains, locus YOR106W, strain vam3, hits give low values 0.971 | S. cerevisiae deletion strains, locus YOR136W, strain idh2, hits give low values 1.02 | S. cerevisiae deletion strains, locus YOR144C, strain elg1, hits give low values 1.01 | S. cerevisiae deletion strains, locus YOR184W, strain ser1, hits give low values 1.04 | S. cerevisiae deletion strains, locus YOR231W, strain MKK1, hits give low values 0.976 | S. cerevisiae deletion strains, locus YOR265W, strain rbl2, hits give low values 0.992 | S. cerevisiae deletion strains, locus YOR270C, strain vph1, hits give low values 1 | S. cerevisiae deletion strains, locus YOR290C, strain snf2, hits give low values 1.01 | S. cerevisiae deletion strains, locus YOR316C, strain cot1, hits give low values 1.01 | S. cerevisiae deletion strains, locus YPL051W, strain arl3, hits give low values 0.984 | S. cerevisiae deletion strains, locus YPL055C, strain LGE1, hits give low values 0.976 | S. cerevisiae deletion strains, locus YPL078C, strain atp4, hits give low values 0.953 | S. cerevisiae deletion strains, locus YPL106C, strain sse1, hits give low values 1.01 | S. cerevisiae deletion strains, locus YPL240C, strain hsp82, hits give low values 0.977 | S. cerevisiae deletion strains, locus YPL241C, strain CIN2, hits give low values 0.991 | S. cerevisiae deletion strains, locus YPL256C, strain CLN2, hits give low values 1.04 | S. cerevisiae deletion strains, locus YPR119W, strain clb2, hits give low values 1.01 | S. cerevisiae deletion strains, locus YPR141C, strain kar3, hits give low values 1 | S. cerevisiae deletion strains, locus YPR163C, strain tif3, hits give low values 1.01 | S. cerevisiae deletion strains, locus YPR167C, strain met16, hits give low values 1.01 | S. cerevisiae deletion strains, strain wtn01, hits give low values 1.01 | S. cerevisiae strains, strain wild type, hits give low values 0.99
